# Data published in PubChem BioAssay (NCATS).
# Records with an inconclusive call do not appear. Where a call stands in place of a potency, no number is given. Activity calls are given as the source filed them. Calls come from the whole dose curve; as a rule, active = well fitted curve in the direction sought with a large enough effect; inconclusive = small, poorly fitted or top-dose-only effect, or another doubt; inactive = no such curve, though single readings can be large; an effect the other way counts as inactive or inconclusive.
# Experiments:
# [1] = qHTS assay to identify small molecule inhibitors of chordoma cells - UCH-1 (AID 1259355); note: nearly all actives have a fitted effect of over 55% in size; note: potency is the fitted concentration of half-maximal effect
# In short: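 Cells (800/well) were seeded and left overnight at 37 C, 5% CO2, then treated with drugs at 15 concentrations plus a combination mix of auranofin, camptothecin, doxorubicin, rubitecan and topotecan. Viability after 48hr was read by CellTiter-Glo luminescence.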
# [2] = qHTS assay to identify small molecule inhibitors of chordoma cells - UCH-2 (AID 1259356); note: potency is the fitted concentration of half-maximal effect
# [3] = qHTS profiling for inhibitors of Plasmodium falciparum (HB3) proliferation (AID 743324); conditions: Plasmodium falciparum HB3 blood-stage proliferation; at 28.7 µM (top of the series)
# In short: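 P. falciparum HB3 grown in erythrocytes (0.3% parasitemia, 2.5% hematocrit final) with compound for 72 h at 37 C, 5% CO2. Parasite DNA detected by SYBR Green after saponin/triton lysis overnight; normalized to 0.29 uM artemisinin and DMSO.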
Compound,Potency [1],Potency [2],"remaining proliferation (% of control), lower = more inhibition [3] [%]"
CCN(CC)C(=O)/C(Cl)=C(\C)OP(=O)(OC)OC,inactive,inactive,–
C[N+]1([O-])[C@@H]2CC[C@H]1CC(OC(=O)C(CO)c1ccccc1)C2 (stereo partly specified),inactive,inactive,–
C[C@]12C=CC(=O)C=C1CC[C@@H]1[C@@H]2CC[C@]2(C)OC(=O)CC[C@@H]12,inactive,inactive,–
O=S(=O)(O)c1cc(O)ccc1O,inactive,inactive,–
CC1(C)[C@H](C=C(Cl)Cl)[C@H]1C(=O)OCc1c(F)c(F)cc(F)c1F,inactive,inactive,–
Clc1ccc(C(Cn2ccnc2)OCc2csc3c(Cl)cccc23)c(Cl)c1 (stereo unspecified),inactive,inactive,–
CC(=O)O[C@H]1C[C@H](O[C@H]2[C@@H](O)C[C@H](O[C@H]3[C@@H](O)C[C@H](O[C@H]4CC[C@@]5(C)[C@H](CC[C@@H]6[C@@H]5C[C@@H](O)[C@]5(C)[C@@H](C7=CC(=O)OC7)CC[C@]65O)C4)O[C@@H]3C)O[C@@H]2C)O[C@H](C)[C@H]1O[C@@H]1O[C@H](CO)[C@@H](O)[C@H](O)[C@H]1O,251 nM (active),146 nM (active),–
C[C@@H](Cc1ccccc1)NCCC(c1ccccc1)c1ccccc1,inactive,inactive,–
O=C(CS(=O)C(c1ccccc1)c1ccccc1)NO (stereo unspecified),inactive,inactive,–
CN[C@H]1C[C@@H](N)[C@H](O)[C@@H](O[C@@H]2O[C@H](CO)[C@H](O)[C@@H]3OC4(O[C@H]23)O[C@H](C(N)CO)[C@H](O)[C@H](O)[C@H]4O)[C@@H]1O (stereo partly specified),inactive,inactive,–
CC[N+](C)(CC)CCOC(=O)C(O)(c1ccccc1)c1ccccc1,inactive,inactive,–
COCC(C)N(C(=O)CCl)c1c(C)csc1C (stereo unspecified),inactive,inactive,–
CCC1C(C)=NN=C(c2ccc(OC)c(OC)c2)c2cc(OC)c(OC)cc21 (stereo unspecified),inactive,inactive,–
Cc1ccccc1-n1c(CF)nc2ccc(N)cc2c1=O,inactive,inactive,–
CC(C)Nc1ccc(Nc2ccccc2)cc1,inactive,inactive,–
C/C(=C\c1csc(C)n1)[C@@H]1C[C@@H]2O[C@]2(C)CCC[C@H](C)[C@H](O)[C@@H](C)C(=O)C(C)(C)[C@@H](O)CC(=O)O1,–,–,14.1
